Pf growth 48h: P. falciparum growth inhibition at 48 hours (one generation); actives 5.9% (n = 310,000); P. falciparum luciferase growth in erythrocytes, 48 h; Potency, µM (highest dose often 28.7 µM), without a hit: top-dose activity change, negative = inhibition, actives largely listed as inhibitors
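Parasite viability was followed by luminescence of a genomically integrated firefly luciferase. Cultures held 0.1% parasitemia at 2% hematocrit (final), incubated under 5% CO2 at 37 C.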
AmpC no deterg: inhibitors of E. coli AmpC beta-lactamase without detergent; P00811; AmpC nitrocefin hydrolysis, absorbance 480 nm, 0.0001% Triton; Potency, µM (doses to about 57.1 µM), without a hit: at the top dose activity change, negative = inhibition, most hits filed as inhibitors; actives 0.52% (n = 330,000); AID 485341;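 further: plate controls were no compound for no effect and no enzyme for full effect; nearly all actives have a fitted effect of over 20% in size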
Target sequence (P00811 whole entry, looked up): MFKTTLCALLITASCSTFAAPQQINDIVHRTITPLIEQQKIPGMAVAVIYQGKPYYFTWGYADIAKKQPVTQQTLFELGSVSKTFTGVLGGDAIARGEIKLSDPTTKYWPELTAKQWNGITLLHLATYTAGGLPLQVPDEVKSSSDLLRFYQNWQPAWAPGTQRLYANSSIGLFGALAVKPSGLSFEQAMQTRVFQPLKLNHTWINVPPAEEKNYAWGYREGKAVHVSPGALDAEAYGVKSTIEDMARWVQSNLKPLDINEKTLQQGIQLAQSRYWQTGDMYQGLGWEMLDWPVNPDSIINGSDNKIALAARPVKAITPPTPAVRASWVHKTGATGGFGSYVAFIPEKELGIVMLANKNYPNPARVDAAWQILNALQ
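AmpC (5.3 nM in the dispensed reagent) in 20 mM phosphate pH 7.0 with 0.01% (detergent screen) or 0.0001% Triton X-100 was preincubated with compounds for 15 min at room temperature. Nitrocefin was then added from an 800 uM solution, and hydrolysis was followed at 480 nm.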
HCV inh: inhibitors of hepatitis C virus infection; actives 3.4% (n = 340,000); AID 651820; Huh7.5.1 HCVcc-Cre infection, luciferase reporter, 44 h; Potency, µM (series often up to 41.8 µM), for inactives: top-dose activity change, negative = inhibition, usual class: inhibitors
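Compounds are dispensed onto cells plated 4 h earlier at 1,000 per well, with HCVcc-Cre virus (about 0.5 moi) added next. Following 44 h of culture, luminescent signal is measured for 15 sec after 15 min with substrate at room temperature.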
AmpC inh detg: AmpC beta-lactamase inhibition with detergent present. actives 0.041% (n = 370,000). AmpC hydrolysis of nitrocefin, absorbance 480 nm, 0.01% Triton. Potency, µM (series often up to 114 µM), for inactives: at the top dose activity change, negative = inhibition, hits mostly inhibitors;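 further: 0% = no-compound wells and -100% = no-enzyme wells; nearly all actives have a fitted effect of over 25% in size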
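AmpC (5.3 nM in the dispensed reagent) in 20 mM phosphate pH 7.0 with 0.01% (detergent screen) or 0.0001% Triton X-100 was preincubated with compounds for 15 min at room temperature. Nitrocefin was then added from an 800 uM solution, and hydrolysis was followed at 480 nm.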
Pf growth 96h: inhibits malaria parasite growth, 96 h; Potency, µM (highest dose often 28.7 µM), for the others: at the top dose activity change, negative = inhibition, usual class: inhibitors; AID 504834; P. falciparum luciferase reporter growth, 96 h; actives 6.9% (n = 320,000)
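Two-generation exposure (96 h) targets delayed-death phenotype. Reporter parasites carrying integrated firefly luciferase, in red cells at 2% hematocrit and 0.05% parasitemia final, kept at 37 C, 5% CO2; luminescence loss indicates inhibition.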
AMA1-RON2 inh: disrupts binding of P. falciparum AMA1 to RON2 | AlphaScreen AMA1-biotinylated RON2 peptide binding | Potency, µM (doses to about 58.2 µM), for the others: at the highest dose activity change, negative = inhibition, usual class: inhibitors | actives 0.2% (n = 360,000) | AID 720542;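 further: 0% = vehicle wells and -100% = peptide control; nearly all actives have a fitted effect of over 45% in size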
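AMA1 (3D7) with his tag at 25 nM final met compounds first, then biotinylated RON2 peptide at 25 nM; detection used donor plus acceptor beads, 10 µg/mL apiece, read by AlphaScreen after 30 min at room temperature.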
Active calls of the source: *; [ ] = another dose, or the depositor's remark. Rows were chosen to be rich in hits. Some 11% of all compounds tested hit in one or more screens of this group. The call rests on the fitted dose curve; in most records, active means well fitted curve in the direction sought with a large enough effect; inconclusive means small, poorly fitted or top-dose-only effect, or another doubt; inactive means no such curve, though single readings can be large; an effect the other way counts as inactive or inconclusive. Unless noted, on the % scale 0 is the no-effect control and ±100 the full control effect; potency means the concentration at half of the fitted maximal effect.

Screening COc1cccc(-c2nnc(SCC(=O)N(C)c3ccccc3)o2)c1 returned AmpC inh detg 23%.
For Cn1c(C(=O)NCCCN2CCN(c3ccccc3F)CC2)cc2c(=O)n(C)c3ccccc3c21 the results were AmpC no deterg 94%, HCV inh -13%, AmpC inh detg -11%, Pf growth 96h 9.3µM* and AMA1-RON2 inh -10%.
`CCOC(=O)CNC(c1ccccc1)c1cc(Br)ccc1NC(=O)c1ccc(Cl)cc1` (stereo not drawn) gave AmpC inh detg 5%.
Screening CC(C)(C)OC(=O)NCCCC[C@H](NC(=O)c1nc[nH]c1C(=O)N1CCN(c2ccccc2)CC1)C(=O)OC(C)(C)C returned Pf growth 48h 12µM*, AmpC no deterg 156%, HCV inh inconclusive, AmpC inh detg 2%, Pf growth 96h 13µM* and AMA1-RON2 inh 90%.
For Cc1cc(C(=O)N/N=C/c2c(CO)cnc(C)c2O)c2ccccc2n1 the results were Pf growth 48h inconclusive, AmpC no deterg -9%, HCV inh inconclusive, AmpC inh detg 3%, Pf growth 96h inconclusive and AMA1-RON2 inh -50%.
COC(=O)c1cn(NC(=O)c2ccccc2[N+](=O)[O-])c(=O)c2ccccc12 was read as Pf growth 48h -15%, AmpC no deterg -21%, HCV inh -8%, AmpC inh detg 6%, Pf growth 96h -26% and AMA1-RON2 inh -18%.
`COc1ccc(S(=O)(=O)n2nc(C)c(S(=O)(=O)N3CCCCCC3)c2C)cc1OC` gave AmpC inh detg 3%.
For COc1ccccc1C(=O)NCCn1cc(SCC(=O)NCC2CCCO2)c2ccccc21 (stereo not drawn) the results were Pf growth 48h inconclusive, AmpC no deterg 110%, HCV inh -21%, AmpC inh detg -5%, Pf growth 96h 10µM* and AMA1-RON2 inh -2%.
`NCC(=O)Nc1ccc(Cl)cc1C(=O)c1ccc[nH]1` gave Pf growth 48h inconclusive, AmpC no deterg -18%, HCV inh 9%, AmpC inh detg 9%, Pf growth 96h 5.2µM* and AMA1-RON2 inh inconclusive.
`COc1cccc(N2CCN(c3ccc4nnc(CCC(=O)N5CCC(C)CC5)n4n3)CC2)c1` gave Pf growth 48h 8.3µM*, AmpC no deterg 171%, HCV inh 1%, AmpC inh detg -1%, Pf growth 96h 29% and AMA1-RON2 inh -12%.
Screening CCCc1nnc(NC(=O)Cc2coc3ccc(C(C)C)cc23)s1 returned AmpC inh detg -6%.
Screening CC(=O)c1c(O)cc(O)c(C(C)=O)c1O returned Pf growth 48h 10µM*, AmpC no deterg -24%, HCV inh 3.5µM*, AmpC inh detg 8%, Pf growth 96h -11% and AMA1-RON2 inh -3%.
`Cc1cc(C)c2c(CC(=O)N3CCN(c4cccc(Cl)c4)CC3)coc2c1` gave AmpC inh detg 12%.
`COc1ccc(N2CCN(c3oc(-c4ccc(OC)c(OC)c4)nc3C#N)CC2)cc1` gave Pf growth 48h 10%, AmpC no deterg -18%, HCV inh 21%, AmpC inh detg inconclusive and AMA1-RON2 inh -6%.
Screening CC1Cc2ccccc2N1Cc1cc(=O)c(OCC(=O)NCCc2ccccc2)co1 (stereo not drawn) returned Pf growth 48h 13µM*, AmpC no deterg 96%, HCV inh inconclusive, AmpC inh detg 0%, Pf growth 96h inconclusive and AMA1-RON2 inh -5%.
CCNC(=S)N(CCc1ccc(S(N)(=O)=O)cc1)C1CC(=O)N(c2ccccc2)C1=O (stereo not drawn) was read as Pf growth 48h inconclusive, AmpC no deterg -17%, HCV inh -4%, AmpC inh detg -3%, Pf growth 96h 10µM* and AMA1-RON2 inh -24%.
For C=C(C)C1Cc2c(C)nn(-c3nc(C)cc(C)n3)c2C1 (stereo not drawn) the results were Pf growth 48h inconclusive, AmpC no deterg 36%, HCV inh inconclusive, AmpC inh detg -11%, Pf growth 96h 13µM* and AMA1-RON2 inh 0%.
For COc1cc(OC)cc(-n2c(=O)c3ccccc3n(CC(=O)NCCc3ccc(OC)c(OC)c3)c2=O)c1 the results were AmpC inh detg 7%.
For N#CCCN(C(=O)CCl)c1cccc(Cl)c1 the results were Pf growth 48h inconclusive, AmpC no deterg 1%, HCV inh inconclusive, AmpC inh detg 5%, Pf growth 96h 5.2µM* and AMA1-RON2 inh -4%.
For Cc1c(C)c2ccc(OC(C)C(=O)N3CC[C@@]4(O)CCCC[C@H]4C3)cc2oc1=O (stereo partly drawn) the results were Pf growth 48h 12%, AmpC no deterg 187%, HCV inh inconclusive, AmpC inh detg -1%, Pf growth 96h 9.3µM* and AMA1-RON2 inh -3%.
NC(=O)CSc1nccn1Cc1ccccc1 was read as Pf growth 48h inconclusive, AmpC no deterg -22%, HCV inh 4%, AmpC inh detg 0%, Pf growth 96h 0% and AMA1-RON2 inh -6%.
O=S(=O)(Nc1cccc(-c2ccc(N3CCCCC3)nn2)c1)c1ccc(Cl)s1 was read as AmpC inh detg 11%.
`CN(C)CCn1c(=O)n(Cc2ccccc2)c(=O)c2c3c(sc21)CCCCC3` gave Pf growth 48h -17%, AmpC no deterg -3%, HCV inh 7%, AmpC inh detg -2%, Pf growth 96h inconclusive and AMA1-RON2 inh inconclusive.
`CCOc1ccccc1NC(=O)c1cc(CC(C)C)oc1C` gave Pf growth 48h 10µM*, AmpC no deterg 0.32µM*, HCV inh -18%, AmpC inh detg 4%, Pf growth 96h -10% and AMA1-RON2 inh 7%.
Screening O=[N+]([O-])c1ccc(S(=O)(=O)Nc2nc3ccccc3nc2Nc2ccccc2)cc1 returned Pf growth 48h inconclusive, AmpC no deterg -18%, HCV inh inconclusive, AmpC inh detg 1%, Pf growth 96h 16% and AMA1-RON2 inh 27%.
For O=C(CCc1ccc(Oc2cc([N+](=O)[O-])cc([N+](=O)[O-])c2)cc1)N1CCCCC1 the results were Pf growth 48h 12µM*, AmpC no deterg 96%, HCV inh inconclusive, AmpC inh detg 6%, Pf growth 96h inconclusive and AMA1-RON2 inh -16%.
Screening CC1CC1C(=O)Nc1nc(-c2ccc(Cl)s2)cs1 (stereo not drawn) returned Pf growth 48h -28%, AmpC no deterg -30%[11.4 µM], HCV inh inconclusive, AmpC inh detg -14%, Pf growth 96h -1% and AMA1-RON2 inh -11%.

Assay outcomes as filed in PubChem.
